About 16,000 (4.4%) of roughly 360,000 compounds were called active. About 9% were inconclusive and are not listed. Calls come from the whole dose curve; as a rule, active = well fitted inhibition curve with a large enough effect; inconclusive = small, poorly fitted or top-dose-only effect; inactive = no such curve, though single readings can be large or run the other way. What follows is part of a selection rich in actives, with near analogues and random picks from the rest.
Target: Bromodomain adjacent to zinc finger domain protein 2B (Homo sapiens) (UniProt Q9UIF8)
Assay: qHTS Assay for Inhibitors of BAZ2B; note: nearly all actives have a fitted effect of over 60% in size
Settings: AlphaScreen BAZ2B-H3K14Ac peptide displacement; series mostly up to 114 µM; activity change, negative = inhibition: at the top concentration
Excerpt: BAZ2B (bromodomain adjacent to zinc finger domain, 2B) belongs to a family of ubiquitously expressed bromodomain containing proteins, which biological function has not yet been elucidated. […] The interaction of BAZ2B with ISWI mediated by the BAZ1 motif has recently been described. […] The protocol is based on the AlphaScreen (PerkinElmer) displacement assay developed by NCGC [5], but uses the peptide ligand Biot-H3K14Ac, a high affinity binding partner for BAZ2B, in an AlphaScreen format. Although AlphaScreen has significant advantages with its utility in a variety of epigenetic target assays, the primary screening data provided in this deposition should be used with caution due to the prevalence of screening artifacts. The top compound concentration tested was 110uM in this assay, which increases number of actives and potential artifacts. An AlphaScreen counterscreen is highly recommended to be run against any putative actives to eliminate non-specific artifacts. Alternatively, one can use other AlphaScreen assays in PubChem to filter out promiscuous hits. Eberharter, A. et al. ACF1 improves the effectiveness of nucleosome mobilization by ISWI through PHD-histone contacts. The EMBO journal 23, 4029-4039. 2004. PMID: 15457208 [2] Jones, M.H. et al. A novel family of bromodomain genes. Genomics 63, 40-45. 2000. PMID: 10662543 [3] Yasgar, et al. Compound Management for Quantitative High-Throughput Screening. JALA. 2008 Apr;13(2):79-89. PMID: 18496600 [4] Inglese, et al. Quantitative high-throughput screening: a titration-based approach that efficiently identifies biological activities in large chemical libraries. Proc Natl Acad Sci. 1;103(31):11473-8. 2006. PMID: 16864780 [5] Quinn et al. A chemiluminescence-based method for identification of histone lysine methyltransferase inhibitors. Mol Biosyst 6(5): 782-8. 2010. PMID: 20567762 [6] Baell,Holloway. New substructure filters for removal of pan assay interference compounds (PAINS) from screening libraries and for their exclusion in bioassays. J Med Chem. 53(7):2719-40. 2010. PMID: 20131845 NIH Molecular Libraries Probe Production Network [MLPCN] NIH Chemical Genomics Center [NCGC] Structural Genomics Consortium (SGC) NIH Grant: 5U54 MH084681-02
To each well of a 1,536w plate, 2ul of BAZ2B protein (final 50nM) and 1ul biotinylated histone peptide acetylated at Lys14 [b-H3(5-23)K14Ac] (final 50nM) were added in 1x PBS buffer, pH 7.4, containing 0.01% Tween-20, using a nanoliter dispenser. Formation of a protein-peptide complex proceeded at room temperature for 30 min. A Kalypsys pin-tool was employed to transfer 23 nL of library compound solution in DMSO to each well. Following a 30 min incubation of the protein-peptide complex with compounds at room temperature, a mixture of 40 ug/mL each streptavidin-coated donor and nickel chelate acceptor AlphaScreen beads (final 10 ug/mL) were added in a 1ul dispense for a final volume of 4ul. A brief centrifugation followed (1000rpm, 1 min) and were then incubated protected from the light for 20 min at room temperature. Plates were read on an EnVision multilabel plate reader using the 1,536 plate HTS AlphaScreen aperture (excitation time 80 ms, measurement time 240 ms).
% is set by controls: 0 for no effect and ±100 for the full control effect; potency is the fitted concentration of half-maximal effect.

Chain of Bromodomain adjacent to zinc finger domain protein 2B (Homo sapiens) (Q9UIF8 whole entry, looked up, the tested form may be a part): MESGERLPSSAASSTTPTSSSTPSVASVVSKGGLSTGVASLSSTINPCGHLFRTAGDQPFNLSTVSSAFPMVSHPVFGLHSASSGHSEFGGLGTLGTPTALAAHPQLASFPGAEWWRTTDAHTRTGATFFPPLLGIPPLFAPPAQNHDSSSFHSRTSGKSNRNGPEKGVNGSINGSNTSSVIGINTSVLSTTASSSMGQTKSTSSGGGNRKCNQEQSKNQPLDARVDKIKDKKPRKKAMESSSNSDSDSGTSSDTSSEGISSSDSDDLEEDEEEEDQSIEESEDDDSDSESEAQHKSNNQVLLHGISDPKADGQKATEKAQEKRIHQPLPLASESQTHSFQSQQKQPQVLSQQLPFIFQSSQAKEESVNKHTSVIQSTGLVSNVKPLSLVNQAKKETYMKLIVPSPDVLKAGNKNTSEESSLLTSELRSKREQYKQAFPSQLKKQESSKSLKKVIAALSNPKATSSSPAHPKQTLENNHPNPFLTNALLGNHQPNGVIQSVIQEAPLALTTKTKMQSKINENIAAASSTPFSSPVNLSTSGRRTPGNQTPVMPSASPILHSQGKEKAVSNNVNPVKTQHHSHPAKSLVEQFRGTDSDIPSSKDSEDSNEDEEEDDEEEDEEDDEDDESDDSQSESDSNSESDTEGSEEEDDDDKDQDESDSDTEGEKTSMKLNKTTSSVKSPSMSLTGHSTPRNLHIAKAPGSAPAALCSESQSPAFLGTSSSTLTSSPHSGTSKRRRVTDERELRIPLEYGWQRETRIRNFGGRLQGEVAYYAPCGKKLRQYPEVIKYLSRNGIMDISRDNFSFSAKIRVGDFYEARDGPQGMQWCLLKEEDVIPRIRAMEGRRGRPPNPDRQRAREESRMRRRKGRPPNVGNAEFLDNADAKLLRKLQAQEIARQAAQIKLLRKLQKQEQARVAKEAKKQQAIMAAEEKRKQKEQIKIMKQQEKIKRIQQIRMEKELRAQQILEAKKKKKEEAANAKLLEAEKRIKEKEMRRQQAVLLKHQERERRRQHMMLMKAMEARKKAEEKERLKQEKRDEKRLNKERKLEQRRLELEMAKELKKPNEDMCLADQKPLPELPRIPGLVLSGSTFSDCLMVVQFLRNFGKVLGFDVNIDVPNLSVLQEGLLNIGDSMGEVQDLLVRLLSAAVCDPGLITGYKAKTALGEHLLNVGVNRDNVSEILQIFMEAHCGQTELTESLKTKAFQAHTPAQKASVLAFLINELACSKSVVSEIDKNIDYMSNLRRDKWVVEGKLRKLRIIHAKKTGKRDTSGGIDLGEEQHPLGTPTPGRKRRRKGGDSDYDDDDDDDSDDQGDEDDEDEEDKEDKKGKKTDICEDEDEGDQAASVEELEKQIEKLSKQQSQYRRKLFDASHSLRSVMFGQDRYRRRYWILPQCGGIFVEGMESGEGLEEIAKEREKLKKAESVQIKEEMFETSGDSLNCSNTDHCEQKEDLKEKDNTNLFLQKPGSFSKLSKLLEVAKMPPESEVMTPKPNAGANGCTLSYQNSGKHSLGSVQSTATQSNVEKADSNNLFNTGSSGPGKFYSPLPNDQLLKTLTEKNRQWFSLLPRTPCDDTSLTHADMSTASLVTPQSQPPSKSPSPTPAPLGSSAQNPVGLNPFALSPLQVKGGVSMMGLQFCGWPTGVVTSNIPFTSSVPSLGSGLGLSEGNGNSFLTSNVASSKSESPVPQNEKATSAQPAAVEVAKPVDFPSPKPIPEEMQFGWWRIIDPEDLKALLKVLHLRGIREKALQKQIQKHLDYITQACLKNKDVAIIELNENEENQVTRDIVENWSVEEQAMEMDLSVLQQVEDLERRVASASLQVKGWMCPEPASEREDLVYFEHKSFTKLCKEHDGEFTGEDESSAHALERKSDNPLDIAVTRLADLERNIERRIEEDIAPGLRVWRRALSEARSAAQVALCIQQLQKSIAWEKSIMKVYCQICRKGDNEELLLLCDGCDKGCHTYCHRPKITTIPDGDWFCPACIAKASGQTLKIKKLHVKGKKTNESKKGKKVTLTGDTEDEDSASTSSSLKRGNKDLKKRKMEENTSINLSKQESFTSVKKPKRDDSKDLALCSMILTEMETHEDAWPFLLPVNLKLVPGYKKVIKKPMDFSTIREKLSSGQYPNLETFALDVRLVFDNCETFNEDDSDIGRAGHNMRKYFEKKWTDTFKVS

Activity change, negative = inhibition, inactive:
Cc1ccccc1NC(=O)NCc1ccco1 21.7%
Cc1ccc(-n2ncc(C(=O)N(C)Cc3ccccc3)c2-n2cccc2)cc1 -21.1%
O=C(c1ccncc1)N1CCN(c2ccc3ccccc3n2)CC1 -12.4%
Cc1cc2nc(-c3ccc(NC(=O)c4cccnc4)cc3)oc2cc1C 11.6%
COc1ccc(Cl)cc1NC(=O)c1sc2nc3c(cc2c1N)CN(C)CC3 -14.9%
CCN(CC)S(=O)(=O)c1ccc2c(c1)nc(CN(C)C(=O)Nc1ccc(Cl)cc1)n2C -2.28%
O=C(CSc1nccn1Cc1ccc(Cl)cc1)NCc1ccccc1 -25.4%
COc1ccc(-c2nc3ccc(C(=O)NCc4ccc(C)cc4)cc3nc2-c2ccc(OC)cc2)cc1 23.8%
CC(=O)c1cc(-c2ccccc2)[nH]c1N1CCCC1 -1.94%
CCN(CC)CCC(c1cc(OC)c(OC)c(OC)c1)c1c(OC)cc(OC)c2c(-c3ccccc3)cc(=O)oc12 (stereo not given) -14.6%
C#CCN(N(C)c1ncc(C(F)(F)F)cc1Cl)S(=O)(=O)c1ccc2ccccc2c1 3.53%
N#Cc1ccccc1Cn1cnc2nc3c(cc2c1=O)CCCC3 -3.89%
COc1cccc(NC(=O)CN2CCN(c3nc(-c4cccc(OC)c4)cs3)CC2)c1 -10.8%
COc1ccccc1CN1CCCC(N2CCN(c3ccc(F)cc3)CC2)C1 (stereo not given) -2.71%
CCOCCCNC(=O)c1c(NC(=O)Cc2coc3ccc(C)cc23)sc2c1CCC2 -24%
COc1ccc(S(=O)(=O)N2CCCCC2)cc1C(=O)NC1CCS(=O)(=O)C1 (stereo not given) -1.06%
Cc1ccc(CNC(=O)CCc2c(C)nc3nc(CNC(=O)OC(C)(C)C)nn3c2C)cc1 2.01%
CC(C)(C)n1c(=O)[nH]c2c(c1=O)CCC2 -16%
O=C(CSc1nc(Nc2ccc(F)c(F)c2)c2ccccc2n1)c1ccc(Cl)cc1 -11.1%
CC1=NN(c2ccccc2)C(=O)C1C(=O)c1ccc([N+](=O)[O-])cc1 (stereo not given) -13.4%
Fc1ccc(-c2nn(-c3ccccc3Cl)c3c2cnc2ccccc23)cc1 -26.2%
CN1C(=O)c2ccccc2Sc2ccc(NC(=O)Cc3ccc(Cl)cc3)cc21 -16.3%
CCOc1ccc(CNC(=O)C2CCN(c3nnc(-n4cccc4CNc4ccc(C)cc4)s3)CC2)cc1OC 3.71%
COc1ccc(CCNc2nc(-c3ccc(F)cc3)cc(C(F)(F)F)n2)cc1OC 22.9%
NC(=O)N/N=C\c1cccs1 23.3%
Cc1nn(-c2ccc(F)cc2)c(-n2cccc2)c1C(=O)N1CCN(c2ccccc2)CC1 -11.9%
COc1cc(NS(=O)(=O)c2ccc3ccccc3c2)c2ncccc2c1 19.5%
COCCn1c(C)cc(C(=O)COC(=O)CNC(=O)c2ccco2)c1C 11.5%
O=C(NCc1ccc2c(c1)CCN2C(=O)c1ccccc1)c1ccccc1 -10.7%
O=C(NCc1ccc(Cl)cc1)NCc1ccc(Cl)cc1 -10.7%
CCc1ccc(S(=O)(=O)Nc2cc3c(C(=O)OCc4ccccc4)c(C)oc3c3ccccc23)cc1 -21%
COc1ccc(Cn2ccc3nc(C)c(C(=O)Nc4ccc(C)c(F)c4)cc3c2=O)cc1 0.0031%
COc1ccc(-c2cc(=O)c3c(O)cc(O[C@@H]4O[C@H](CO[C@@H]5O[C@@H](C)[C@H](O)[C@@H](O)[C@H]5O)[C@@H](O)[C@H](O)[C@H]4O)cc3o2)cc1O -3.8%
COc1ccc(-c2cc(NCc3ccc(F)cc3)n3cnnc3n2)cc1 -2.56%
Cc1c(-c2cccc(NC(=O)C(C)(C)C)c2)nc2ncccn12 6.49%
CCOc1ccc(CNC(=O)c2ccc(CS(=O)c3ccccc3)o2)cc1 (stereo not given) -17.4%
Cc1ccc2nc(/C(C#N)=C/c3ccc(-c4ccc(C(=O)OC(C)C)cc4)o3)[nH]c2c1 -14.2%
Cc1cc(C)cc(NC(=S)NCc2ccc(F)cc2)c1 -0.9%
CCOc1ccc(CCNC(=O)CN(c2ccc(C)cc2)S(=O)(=O)N(C)C)cc1OCC 1.55%
Cc1ccc2nc(COc3cccc(NC(=O)c4ccccc4Cl)c3)cc(=O)n2c1 6.72%
CCCCN1CC(c2nc3ccccc3n2CCCCOc2ccc(C)cc2C)CC1=O (stereo not given) 0.797%
COc1ccc(C(=O)NCC(c2ccc(N(C)C)cc2)N2CCc3ccccc32)c(OC)c1 (stereo not given) -12.9%
COC(=O)c1cc(S(=O)(=O)N2CCN(c3cc(Cl)ccc3C)CC2)c[nH]1 -34.9%
Cc1ccc(NC(=O)Cc2ccc(NC(=O)N3CCCCc4ccccc43)cc2)cc1 -19.7%
COc1ccc(S(=O)(=O)NCc2ccc(C(=O)N(C)Cc3ccco3)cc2)cc1 -3.81%
COc1cc(NC(=O)c2cc(C3CC3)nc3c2c(C)nn3-c2ccccc2)cc(OC)c1 10.3% [at 57.1 µM]
CCCS(=O)(=O)Nc1cccc(-c2cn3ccsc3n2)c1 3.8%
Cc1ccc(C)c(N2CCN(c3ccc4cc(S(=O)(=O)N5CCC(C)CC5)ccc4n3)CC2)c1 -30.7%
CCOc1ccc(-n2c(SCC(=O)NCc3ccccc3)nc3n[nH]c(C)c3c2=N)cc1 -0.2%
CCCCc1nnc(NC(=O)CSc2nc(C)cc(=O)[nH]2)s1 -6.69%
CCOC(=O)c1c(NC(=O)c2cc(CC)on2)sc(C(C)=O)c1C 2.03%

Potency, active:
CCn1c(C)c(C)c2cc(C(=O)NCCc3cc(OC)ccc3OC)ccc21 31.6 µM
O=C(CN1CCN(S(=O)(=O)/C=C/c2ccccc2)CC1)NC(=O)NCc1ccco1 50.1 µM
CC(C)c1ccc(S(=O)(=O)Nc2ccc(O)c(Sc3nc4ccccc4s3)c2)cc1 25.1 µM
C/C(=N\NC(=O)c1ccccc1F)c1ccccn1 20 µM
Oc1c(CN2CCCC2)cc(COCc2ccccc2)c2cccnc12 17.8 µM
Cc1cccc(Cn2cnc3c(N)c(C)c(C)cc32)c1 56.2 µM
Cc1cc(N=Nc2ccc3ccccc3c2)ccc1O 28.2 µM
Cc1ccc(Nc2ccccc2N)cc1 44.7 µM
CCCn1c(NCc2ccc(N(CC)CC)cc2)nc2ccccc21 39.8 µM
Cc1c(Cl)cnc(NC(=O)COC(=O)c2ccc(S(=O)(=O)NCc3ccco3)cc2)c1Cl 50.1 µM
Cc1ccc(C(=O)NNc2ncnc3ccccc23)cc1 56.2 µM
CCOC(=O)c1sc(=S)n(-c2cccc(OC)c2)c1N 50.1 µM
Cc1cc(=O)n2[nH]c(-c3sccc3-n3c(C)ccc3C)cc2n1 50.1 µM
O=C(NCCCn1ccnc1)C(=O)NCC1OCCN1S(=O)(=O)c1cc(F)ccc1F (stereo not given) 7.94 µM

— PubChem BioAssay AID504333 (National Center for Advancing Translational Sciences (NCATS), 2011)
